HCMV inh = human cytomegalovirus inhibition; HFF cells, HCMV-luciferase reporter, 72 h; hits give low values; activity change, negative = inhibition, % at 57.5 µM; 4.5% of 410,000 active; AID 1259415; in the data active = activity change below about -60%; inconclusive = no clear call, values can overlap the other calls; inactive = above about -39%; also: % is scaled to controls: 0 for no effect and ±100 for the full control effect
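Steps: HFFs plated, 16 h 37C; compounds added; HCMV-luciferase added to MOI 1 PFU/cell; 72 h 37C; OneGlo reagent, 5 min room temperature; luminescence read, normalized to controls.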
HCV inh = inhibitors of hepatitis C virus infection; Huh7.5.1 HCVcc-Cre infection, luciferase reporter, 44 h; Potency, µM (top dose mostly 41.8 µM), for inactives: at the highest dose activity change, negative = inhibition, most hits filed as inhibitors; 3.4% of 340,000 active; AID 651820; also: potency is read from the fitted curve at half-maximal effect; % is scaled to controls: 0 for no effect and ±100 for the full control effect
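Infectious HCVcc-Cre (~0.5 moi) was added to cells just after compound, with cells seeded 4 h earlier at 1,000 per well. Luciferase activity after 44 h culture reported infection; substrate was incubated 15 min at room temperature before reading.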
Sm TGR inh = S. mansoni TGR enzyme inhibition. Potency, µM (series often up to 114 µM), for inactives: at the highest dose activity change, negative = inhibition, actives largely listed as inhibitors. 3% of 360,000 active. Q962Y6. purified TGR, DTNB reduction, TNB absorbance 405 nm; also: potency is read from the fitted curve at half-maximal effect; % is scaled to controls: 0 for no effect and ±100 for the full control effect; nearly all actives have a fitted effect of over 60% in size
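TGR 20 nM + NADPH 100 uM (dispensed conc.), cpd preinc 15 min RT; start with NADPH (500 uM addition) then DTNB (15 mM addition). Kinetic TNB absorbance, 405 nm filter. Four-parameter Hill fit across titration.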
SARS PLpro yeast = blocks SARS-CoV papain-like protease in a yeast assay | 0.19% of 330,000 active | S. cerevisiae expressing SARS-CoV PLpro, growth rescue | Potency, µM (highest dose often 32.9 µM), inactives show at the top dose activity, positive = growth rescue, most hits filed as activators; calls by dose curve; also: potency is read from the fitted curve at half-maximal effect; 0% is about no effect; nearly all actives have a fitted effect of over 55% in size
Pf growth 96h = P. falciparum growth inhibition at 96 hours | P. falciparum luciferase reporter growth, 96 h | Potency, µM (series often up to 28.7 µM), inactives show at the top dose activity change, negative = inhibition, usual class: inhibitors | 6.9% of 320,000 active | AID 504834; also: potency is read from the fitted curve at half-maximal effect; % is scaled to controls: 0 for no effect and ±100 for the full control effect
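96 h incubation, 37 C, 5% CO2, of luciferase-reporter P. falciparum-infected RBCs (2% hematocrit, 0.05% parasitemia final) with test compounds; endpoint luminescence.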
Pf growth 48h = P. falciparum growth inhibition at 48 hours (one generation) | P. falciparum luciferase growth in erythrocytes, 48 h | Potency, µM (series often up to 28.7 µM), for the others: at the top dose activity change, negative = inhibition, hits mostly inhibitors | 5.9% of 310,000 active; also: potency is read from the fitted curve at half-maximal effect; % is scaled to controls: 0 for no effect and ±100 for the full control effect
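Read-out is firefly luciferase luminescence from an integrated reporter in P. falciparum, so falling signal marks reduced parasite growth. Infected erythrocytes were at 2% hematocrit and 0.1% parasitemia (final) in Albumax-supplemented RPMI 1640.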
* hit, by the source's call; ? = inconclusive; / = not tested or not shown; [ ] = remark or other dose. Compounds with a hit are over-represented: about 15% of the library has one in this group of screens. Unless noted, calls follow the shape of the dose curve; as a rule, active = well fitted curve in the direction sought with a large enough effect; inconclusive = small, poorly fitted or top-dose-only effect, or another doubt; inactive = no such curve, though single readings can be large; an effect the other way counts as inactive or inconclusive.

SMILES	HCMV inh	HCV inh	Sm TGR inh	SARS PLpro yeast	Pf growth 96h	Pf growth 48h
Cn1c(=O)n(-c2ccc(Br)cc2F)c(=O)c2sc3ccccc3c21	-6.2	/	3.9%	/	/	/
CCN1CCN(c2ccc(NC(=O)c3cccc(S(=O)(=O)N4CCCC4)c3)cc2)CC1	0.0	-21.2%	/	3.6%	/	/
C=CCNc1oc(-c2cccs2)nc1S(=O)(=O)c1ccccc1	-25.0	-11.8%	0.3%	7.6%	66.0%[1.15 µM]	-10.1%
Cc1cc(C)c(C#N)c(SCC(=O)c2ccc(Cl)cc2Cl)n1	-24.7	?	7.2%	-8.6%	10.4µM*	13.1µM*
COC(=O)c1ccccc1NC(=O)c1c(C)oc2ncn(C)c(=O)c12	-90.9*	/	-1.4%	/	/	/
CCn1cc(C(=O)N[C@@H](CCSC)C(=O)NC(C)(C)CO)c(=O)c2cc3c(cc21)OCO3	?	4.1%	-1.4%	2.1%	1.47µM*	1.85µM*
C[C@@H]1CN([C@H](C)CO)C(=O)c2cc(NC(=O)Nc3ccc(C(F)(F)F)cc3)ccc2O[C@H]1CN(C)S(=O)(=O)c1ccc(Cl)cc1	-76.0*	?	/	4.0%	/	/
CC(C)n1c2ccccc2c2nnc(SCC(=O)Nc3ccccc3C(=O)O)nc21	-33.5	6.3%	-1.1%	0.6%	-7.3%	?
Cc1cc(C)n2nc(C(=O)NNC(=O)c3ccccc3)nc2n1	18.7	27.9%	0.9%	1.8%	2.7%	-22.7%
Cc1cc(OCC(=O)Nc2cc(C(C)(C)C)on2)ccc1[N+](=O)[O-]	3.6	26.3%	5.6%	?	?	14.1%
COc1ccc(NS(=O)(=O)c2ccc(C)c(NC(=O)CN3C(=O)NC4(CCCC4)C3=O)c2)cc1	-66.3*	-2.0%	-15.7%	-0.9%	-17.2%	?
CCN(C(C)=O)c1cnc(C=NNC(N)=S)c2ccccc12	-96.7*	6.31µM*	/	/	/	/
Cc1ccc(S(=O)(=O)N2CCCCC2)cc1NC(=O)c1ccc(Br)o1	1.5	-26.3%	2.8%	-2.2%	?	7.38µM*
O=C(Cc1ccccc1)NC1(Cc2ccc(O)cc2)CCCCC1	-18.4	7.1%	/	0.8%	-0.6%	-27.9%
COc1ccc(NCN2C(=O)C3C4C=CC(C4)C3C2=O)cc1 (centres undefined)	-29.2	10.9%	10.8%	-0.9%	10.4µM*	0.7%
O=C(OCCc1ccccc1)c1cc(O)c(O)c(O)c1	?	?	-20.8%	-9.6%	-9.0%	-30.9%
CCCCCn1c(=O)[nH]c2cc(C(=O)NC3CCN(Cc4ccccc4)CC3)ccc2c1=O	-26.4	12.5%	/	/	/	/
Nc1ccc(Sc2ccccc2Cl)nc1	9.8	-15.0%	/	/	/	/
CCc1ccccc1S(=O)(=O)Cc1ccc(C(=O)NCCc2ccc(C)cc2)o1	-31.2	/	-7.3%	/	/	/
CC(C)(CC(=O)OCC(=O)Nc1ccccc1F)CC1=NS(=O)(=O)c2ccccc2N1	?	-14.5%	-12.0%	-1.9%	11.7µM*	?
O=C(CSc1nnc(-c2ccc(F)cc2)o1)Nc1ccc(S(=O)(=O)N2CCCCCC2)cc1	-84.2*	-27.1%	-19.8%	-4.0%	-12.5%	9.28µM*
O=C(c1ccccc1)c1ccc(Oc2ccc([N+](=O)[O-])cc2[N+](=O)[O-])cc1	-2.2	?	/	/	/	/
Cc1ccc(-n2ncc3c2CC(C)(C)CC3NC(=O)c2c(C)noc2C)cc1 (centres undefined)	-18.9	0.3%	-13.6%	4.6%	?	-18.0%
CCc1ccc(C2=CC(c3cccc(Br)c3)n3nnnc3N2)cc1 (centres undefined)	-66.3*	/	25.1µM*	/	/	/
O=[N+]([O-])c1ccc(N2CCN(Cc3ccc4c(c3)OCO4)CC2)nc1	12.4	?	2.3%	2.9%	?	0.0%
SMILES	HCMV inh	HCV inh	Sm TGR inh	SARS PLpro yeast	Pf growth 96h	Pf growth 48h
CN(C)S(=O)(=O)c1cccc(NC(=O)COC(=O)/C=C/c2ccc(Br)o2)c1	-24.6	-2.3%	7.08µM*	0.2%	33.2%	0.8%
COc1cc(OC)c(C(=O)N/N=C/c2ccoc2)cc1OC	-68.8*	5.3%	0.0%	4.8%	-33.2%	3.0%
O=C(CCCn1c(SCC(=O)c2ccc(F)cc2)nc2ccccc2c1=O)NCc1ccccc1	-29.2	-5.1%	-29.5%	4.7%	10.4µM*	/
CCCCc1c(-c2ccccc2OC)ncn1C1CCCC1	-94.1*	/	/	/	/	/
Cc1ccccc1Nc1c(-c2ccc(Cl)cc2)nc2c(C)cccn12	0.5	/	3.3%	/	/	/
CCOC(=O)c1[nH]c2ccccc2c1NC(=O)c1ccc(Br)o1	24.3	?	-26.2%	-8.5%	-16.4%	-21.1%
O=C(O)/C=C/c1cn(-c2ccccc2)nc1-c1ccccc1	93.8	12.5%	?	-0.2%	5.86µM*	15.6%
CCOc1[nH]n(-c2ccccc2)c(=O)c1C=Nc1ccc(C)cc1	-35.1	-15.8%	-7.9%	2.8%	5.9%	-7.3%
CCOC(=O)CN(C(=O)CSc1nnc2c(n1)[nH]c1ccc(OC)cc12)c1ccc(F)cc1	-2.5	-7.5%	-30.0%	1.8%	7.5%	9.28µM*
CCn1c2ccccc2c2cc(NC(=O)C(C)Oc3ccc(OC)cc3)ccc21 (centres undefined)	-4.1	?	2.6%	0.0%	5.86µM*	?
Cc1cccc(NC(=O)C2NC(=O)CC2c2ccccc2)c1C (centres undefined)	-34.0	-2.6%	-2.9%	12.8%	113.2%	/
NC(=O)Cc1nc(-c2ccc([N+](=O)[O-])cc2)cs1	-92.7*	-3.3%	0.0%	-4.6%	38.5%	38.1%
COCCn1nnnc1C(c1cc2cccc(C)c2[nH]c1=O)N1CCN(c2ccccc2F)CC1 (centres undefined)	118.5	6.9%	14.1µM*	2.8%	1.0%	?
CCOC(=O)C1CCCN(C(=O)c2cc3nc(-c4cccc(OC)c4)cc(C(F)(F)F)n3n2)C1 (centres undefined)	39.9	?	-17.9%	-4.0%	/	11.7µM*
COc1cc(NC(=O)CSc2nnc3n2C(C)(C)Cc2ccccc2-3)cc(OC)c1	-25.3	-7.3%	-2.0%	5.7%	4.15µM*	?
Cc1c(Cl)ccc2c(C(=O)NCCCn3nccc3C)cc(-c3ccccn3)nc12	-14.0	-17.3%	-30.2%	23.8%	-16.7%	?

Screening data from PubChem.
